In PubChem BioAssay:
Activity calls are given as the source filed them.

Columns and labels:
[1] = optical density shifts of acrAB sulA E. coli – strain DRC41, OD650, 48 h, E. coli filamentation inducer project, primary screen (AID 1152); conditions: higher = more signal, called active from +8 up or from −8 down;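 further: E. coli MC1000 strain DRC41 lacking acrAB efflux pump and sulA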
[2] = probe aLefty1 binding on compound microarray – biochemical, small-molecule microarray, 635/667 nm fluorescence, primary screen (AID 1153); conditions: higher = more signal;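 further: score merges spot fluorescence with signal-to-noise ratio from the scanned slide images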
[3] = plasmodial surface anion channel blockers, osmotic lysis – cell-based, P. falciparum Indochina, OD700, 1 h, primary screen (AID 1154); conditions: P. falciparum Indochina infected RBC osmotic lysis, higher = more signal, called active from +8 up or from −8 down
[4] = plasmodial surface anion channel blockers, osmotic lysis – cell-based, P. falciparum Indochina, OD700, 2 h, primary screen (AID 1155);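 further: lysis reports solute entry through the parasite surface anion channel PSAC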; conditions: P. falciparum Indochina infected erythrocytes, higher = more signal, called active from +8 up or from −8 down
[5] = changes in parasitized red cell lysis, either direction – P. falciparum Indochina, OD700, 3 h, PSAC antagonist project, primary screen (AID 1156); conditions: P. falciparum-infected erythrocytes, osmotic lysis, higher = more signal, called active from +8 up or from −8 down
[6] = plasmodial surface anion channel blockers, osmotic lysis – cell-based, P. falciparum Indochina, OD700, 18 h, primary screen (AID 1157); conditions: P. falciparum Indochina infected erythrocytes, osmotic lysis OD700, 18 h; higher = more signal, called active from +8 up or from −8 down
[7] = S6 kinase pathway phospho-S6 level changes – cell-based, A549, cytoblot, luminescence, serum-stimulated, primary screen (AID 1158); conditions: 5 h, higher = more signal;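 further: serum-stimulated A549 lung adenocarcinoma cells; signal is phosphorylated S6 detected by cytoblot immunostaining with HRP secondary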
[8] = molecular target: NADPH oxidase 2 (Homo sapiens) (UniProt P04839); assay: compounds shifting NOX2 Amplex Red fluorescence – cell-based, HEK293-NOX2, PMA-stimulated, NOX inhibitor project, primary screen (AID 1159); conditions: 45 min, higher = more signal, called active from +8 up or from −8 down; further: test concentration not given here
[9] = molecular target: NADPH oxidase 4 (Homo sapiens) (UniProt Q9NPH5); assay: compounds shifting NOX4 Amplex Red fluorescence – cell-based, HEK293-NOX4, tetracycline-induced, NOX inhibitor project, primary screen (AID 1160); conditions: HEK293-NOX4, Amplex Red H2O2 fluorescence, 45 min; higher = more signal, called active from +8 up or from −8 down
[10] = molecular target: NADPH oxidase 5 (Homo sapiens) (UniProt Q96PH1); assay: compounds shifting NOX5 Amplex Red fluorescence – cell-based, HEK293-NOX5, NOX inhibitor project, primary screen (AID 1161); conditions: HEK293-NOX5, ionomycin, 45 min, higher = more signal
[11] = compound effects on lung adenocarcinoma cell viability – A549, calcein-AM fluorescence, 48 h, basal, profiling panel (AID 1162); conditions: higher = more signal; further: test concentration not given here
[12] = compound effects on differentiated 3T3-L1 adipocyte viability – cell-based, 3T3-L1 adipocytes, calcein-AM fluorescence, 48 h, basal, profiling panel (AID 1163); conditions: 3T3-L1 adipocytes viability, higher = more signal; further: test concentration not given here
[13] = compound effects on hepatocellular carcinoma cell viability – HepG2, calcein-AM fluorescence, 48 h, basal, profiling panel (AID 1164); conditions: higher = more signal; further: test concentration not given here
[14] = compound effects on multiple myeloma cell viability – MM1S, calcein-AM fluorescence, 48 h, basal, profiling panel (AID 1165); conditions: higher = more signal; further: test concentration not given here
[15] = calcein-AM signal in unstimulated myeloma cells – cell-based, calcein-AM fluorescence, 48 h, PK04 Diversity Set, profiling panel (AID 1166); conditions: RPMI8226 myeloma viability, higher = more signal;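 further: cells grown under basal conditions without added stimulus; test concentration not given here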
[16] = JC-1 mitochondrial signal, unstimulated HepG2 cells – cell-based, JC-1 fluorescence, 24 h, 100 nL compound, profiling panel (AID 1167); conditions: HepG2 mitochondrial potential, higher = more signal; further: test concentration not given here
[17] = JC-1 mitochondrial signal, unstimulated adipocytes – cell-based, JC-1 fluorescence, 3T3-L1 adipocytes, 24 h, 100 nL compound, profiling panel (AID 1168); conditions: JC-1 mitochondrial fluorescence, higher = more signal, called active from +8 up or from −8 down; further: test concentration not given here
[18] = JC-1 mitochondrial signal, unstimulated myeloma cells – cell-based, JC-1 fluorescence, RPMI8226, 24 h, 100 nL compound, profiling panel (AID 1169); conditions: JC-1 mitochondrial potential fluorescence, higher = more signal; further: test concentration not given here
[19] = JC-1 mitochondrial signal, unstimulated MM1S myeloma – cell-based, JC-1 fluorescence, 24 h, 100 nL compound, profiling panel (AID 1170); conditions: MM1S mitochondrial potential, higher = more signal; further: test concentration not given here
[20] = resazurin metabolic signal in A549 cells – cell-based, resazurin fluorescence, 24 h, PK04 Diversity Set, profiling panel (AID 1171); conditions: A549 viability, higher = more signal, called active from +8 up or from −8 down; further: test concentration not given here

Sequence of NADPH oxidase 5 (Homo sapiens) (Q96PH1 whole entry, looked up): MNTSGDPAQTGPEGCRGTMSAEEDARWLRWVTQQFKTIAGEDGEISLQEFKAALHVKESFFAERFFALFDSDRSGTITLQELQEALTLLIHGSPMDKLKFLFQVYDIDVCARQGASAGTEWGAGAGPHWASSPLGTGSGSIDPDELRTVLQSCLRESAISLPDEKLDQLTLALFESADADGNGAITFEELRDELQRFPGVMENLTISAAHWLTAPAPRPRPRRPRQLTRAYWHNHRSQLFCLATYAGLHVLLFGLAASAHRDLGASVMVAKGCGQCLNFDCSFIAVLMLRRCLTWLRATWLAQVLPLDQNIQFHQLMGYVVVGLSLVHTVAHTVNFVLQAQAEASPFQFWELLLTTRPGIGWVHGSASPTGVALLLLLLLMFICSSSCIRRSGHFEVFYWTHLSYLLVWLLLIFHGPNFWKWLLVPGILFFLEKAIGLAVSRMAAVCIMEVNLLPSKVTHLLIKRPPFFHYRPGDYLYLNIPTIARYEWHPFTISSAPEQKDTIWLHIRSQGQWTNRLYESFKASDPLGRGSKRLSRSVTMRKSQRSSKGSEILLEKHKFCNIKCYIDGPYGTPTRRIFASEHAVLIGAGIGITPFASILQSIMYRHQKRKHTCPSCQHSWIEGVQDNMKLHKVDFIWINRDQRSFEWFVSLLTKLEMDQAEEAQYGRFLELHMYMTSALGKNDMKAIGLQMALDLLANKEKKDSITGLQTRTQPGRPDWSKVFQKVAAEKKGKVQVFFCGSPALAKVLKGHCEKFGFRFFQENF
Sequence of NADPH oxidase 4 (Homo sapiens) (Q9NPH5 whole entry, looked up): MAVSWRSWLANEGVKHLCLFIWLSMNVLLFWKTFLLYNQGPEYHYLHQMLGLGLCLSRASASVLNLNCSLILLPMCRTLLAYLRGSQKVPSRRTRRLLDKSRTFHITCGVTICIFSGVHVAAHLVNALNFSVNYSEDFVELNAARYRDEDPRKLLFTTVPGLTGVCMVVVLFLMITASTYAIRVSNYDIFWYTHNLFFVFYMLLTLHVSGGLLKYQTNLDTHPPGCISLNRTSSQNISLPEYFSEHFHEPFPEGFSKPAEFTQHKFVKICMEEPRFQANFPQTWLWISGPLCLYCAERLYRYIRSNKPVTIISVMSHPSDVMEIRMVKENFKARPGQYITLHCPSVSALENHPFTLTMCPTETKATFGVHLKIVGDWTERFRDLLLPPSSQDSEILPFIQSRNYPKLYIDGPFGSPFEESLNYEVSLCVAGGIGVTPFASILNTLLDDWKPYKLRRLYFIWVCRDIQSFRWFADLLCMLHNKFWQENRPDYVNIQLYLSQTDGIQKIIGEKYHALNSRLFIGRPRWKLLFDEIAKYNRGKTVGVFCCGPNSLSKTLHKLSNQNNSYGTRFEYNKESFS
Sequence of NADPH oxidase 2 (Homo sapiens) (P04839 whole entry, looked up): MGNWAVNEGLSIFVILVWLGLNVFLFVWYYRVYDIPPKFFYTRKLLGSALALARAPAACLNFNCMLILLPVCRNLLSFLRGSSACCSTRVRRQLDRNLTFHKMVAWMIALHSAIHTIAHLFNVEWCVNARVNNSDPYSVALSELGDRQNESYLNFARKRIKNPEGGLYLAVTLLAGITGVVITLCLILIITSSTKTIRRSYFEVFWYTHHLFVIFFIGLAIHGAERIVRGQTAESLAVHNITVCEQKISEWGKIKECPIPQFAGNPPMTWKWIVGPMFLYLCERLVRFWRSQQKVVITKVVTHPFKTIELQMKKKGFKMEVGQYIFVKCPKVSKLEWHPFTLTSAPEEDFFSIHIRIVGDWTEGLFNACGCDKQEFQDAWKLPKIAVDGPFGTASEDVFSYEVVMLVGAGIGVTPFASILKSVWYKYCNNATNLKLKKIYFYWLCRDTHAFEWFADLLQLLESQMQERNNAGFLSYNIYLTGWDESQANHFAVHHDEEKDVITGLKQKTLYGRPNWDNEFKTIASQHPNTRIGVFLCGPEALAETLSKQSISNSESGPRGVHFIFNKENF

Structure (SMILES)	z-score [1]	composite z-score [2]	z-score [3]	z-score [4]	z-score [5]	z-score [6]	z-score [7]	z-score [8]	z-score [9]	z-score [10]	z-score [11]	z-score [12]	z-score [13]	z-score [14]	z-score [15]	z-score [16]	z-score [17]	z-score [18]	z-score [19]	z-score [20]
CCCC=C(CCC)[C@@H](NS(=O)(=O)c1cccc2cccnc12)c1ccc(-c2ccccc2)cc1	-1.37 (inactive)	0.396	0.012 (inactive)	0.451 (inactive)	1.24 (inactive)	0.913 (inactive)	0.389	-0.876 (inactive)	1.59 (inactive)	2.39	-0.97	-0.411	-0.615	-1.95	-4.54	-3.54	-0.0229 (inactive)	-0.361	-0.844	0.864 (inactive)
NC(=O)[C@H]1[C@@H]2C(=O)O[C@@H](c3ccccc3)[C@@H](c3ccccc3)N2[C@@H](c2ccc(O)cc2)[C@]12C(=O)Nc1ccccc12	-0.261 (inactive)	-0.18	3.33 (inactive)	1.23 (inactive)	0.217 (inactive)	0.515 (inactive)	-0.471	-0.741 (inactive)	-0.988 (inactive)	0.572	-0.265	-0.712	0.872	0.519	-0.544	-0.288	-0.243 (inactive)	-0.309	-0.371	-0.189 (inactive)
COc1cc2c(cc1O)C(c1ccc(CN3CCCC3)cc1)N(C)CC2 (stereo not given)	0.309 (inactive)	-0.446	0.0334 (inactive)	-0.0719 (inactive)	0.247 (inactive)	0.0339 (inactive)	-0.364	-1.63 (inactive)	-1.46 (inactive)	-1.22	0.105	-0.582	0.339	0.752	0.0578	0.224	0.585 (inactive)	0.224	-0.699	-1.18 (inactive)
Cc1cccc([C@H]2C[C@H]3C(Br)=C[C@@H]2C(=O)[C@]32CO2)c1	-0.227 (inactive)	-0.147	0.969 (inactive)	0.323 (inactive)	0.463 (inactive)	0.06 (inactive)	0.209	0.7 (inactive)	-0.00866 (inactive)	-0.854	-0.798	0.0171	-1.24	-3.14	-2.72	-0.565	0.404 (inactive)	-0.837	-0.262	-0.581 (inactive)
CC(C)N1CC=CC23O[C@@H]4/C=C\CCCOC(=O)C4[C@H]2C(=O)N(CCCCCCO)[C@@H]3C1=O (stereo not given in full)	2.15 (inactive)	0.248	0.904 (inactive)	0.0039 (inactive)	0.622 (inactive)	0.133 (inactive)	0.842	1 (inactive)	0.105 (inactive)	1.92	1.46	-0.377	0.922	1.49	0.0006	1.14	-0.0751 (inactive)	-0.659	1.23	1.51 (inactive)
C[C@]1(C(=O)NCCN2CCOCC2)c2ccccc2C(=O)N(Cc2cc(F)cc(C(F)(F)F)c2)[C@H]1c1ccc(CO)cc1	1.28 (inactive)	0.0892	5.73 (inactive)	0.651 (inactive)	1.24 (inactive)	0.28 (inactive)	0.523	0.51 (inactive)	0.798 (inactive)	-0.291	0.13	-0.35	0.545	-0.89	0.231	2.36	0.835 (inactive)	0.695	-0.714	0.693 (inactive)
C=CCC(OC(C)=O)[C@@H]1[C@@H](N(Cc2cccc3ccccc23)C(=O)c2cccc3ccccc23)c2cc(OCCCO)ccc2N1C(=O)c1ccc2ccccc2c1 (stereo not given in full)	0.0047 (inactive)	-0.333	0.529 (inactive)	-0.128 (inactive)	1.41 (inactive)	0.0897 (inactive)	0.914	-2.77 (inactive)	-1.09 (inactive)	-2.66	-0.0249	0.521	-0.184	-0.189	0.0694	2.48	-0.419 (inactive)	0.489	0.591	0.933 (inactive)
CN1C(=O)C2C(C1=O)C1C=C(CCCO)C2C(C2CC2)N1Cc1cc2c(cc1Br)OCO2 (stereo not given)	-0.541 (inactive)	0.0041	3.48 (inactive)	0.68 (inactive)	0.3 (inactive)	0.307 (inactive)	-0.188	-0.84 (inactive)	-0.389 (inactive)	-0.349	-0.487	0.337	-0.717	-0.172	-0.909	0.435	-0.527 (inactive)	0.87	0.859	-0.477 (inactive)
O=C1C2C=CC(C(O)c3ccc(I)cc3)N(Nc3ccccc3)C2C(=O)N1c1ccccc1 (stereo not given)	-1.11 (inactive)	0.437	6.92 (inactive)	2.42 (inactive)	-0.166 (inactive)	1.83 (inactive)	-1.21	-1.88 (inactive)	-3.86 (inactive)	-2.54	0.0685	-0.748	0.1	0.196	-0.311	-2.3	-1.3 (inactive)	-0.865	-0.603	-0.393 (inactive)
CCCCC(=C=CC[C@H](O)c1ccc(OCCO)cc1)C[C@H](O)c1cc(Cl)cc(Cl)c1O	-0.118 (inactive)	0.13	21.2 (active)	5.19 (inactive)	1.56 (inactive)	1.73 (inactive)	-0.476	0.51 (inactive)	-0.667 (inactive)	-1.49	-0.217	-0.185	-0.197	-3.34	-2.76	-2.43	-0.368 (inactive)	-0.773	-0.349	1.17 (inactive)
CC(C)c1ccc(NN2C(C(O)Cc3ccccc3)C=CC3C(=O)N(c4ccccc4)C(=O)C32)cc1 (stereo not given)	-1.76 (inactive)	0.181	1.93 (inactive)	1.31 (inactive)	0.127 (inactive)	1.05 (inactive)	-1.27	-0.343 (inactive)	-3.62 (inactive)	-2.69	-0.989	-0.482	0.526	-1.06	-0.434	-2	-0.864 (inactive)	0.411	1.51	-0.63 (inactive)
COc1ccc(NC(=O)O[C@H]2[C@@H]3OC(=O)[C@H](Cc4cccc(Br)c4)C/C=C/C[C@@H](Cc4cccc(Br)c4)C(=O)O[C@H]3[C@@H](OC)O[C@@H]2CO)cc1	0.446 (inactive)	0.358	0.469 (inactive)	-0.173 (inactive)	-0.284 (inactive)	0.434 (inactive)	0.353	-1.73 (inactive)	-1.21 (inactive)	-1.64	-0.102	-0.226	0.323	-1.14	-0.153	1.6	-0.483 (inactive)	-0.897	0.329	-0.981 (inactive)
O=C1O[C@H](c2ccccc2)[C@H](c2ccccc2)N2[C@H]1[C@@H](C(=O)N1CCCCCCC1)[C@]1(C(=O)Nc3ccc(C#CC4(O)CCCCCC4)cc31)[C@H]2c1ccccc1OCCO	-0.0659 (inactive)	2.87	0.707 (inactive)	0.216 (inactive)	-0.168 (inactive)	0.614 (inactive)	0.43	0.643 (inactive)	0.485 (inactive)	1.56	-0.222	-0.107	0.703	-0.0437	-0.908	-0.175	0.64 (inactive)	-0.74	-1.26	-0.152 (inactive)
COCCOC(=O)N1C(=O)[C@@]2(c3cc(C#CCNC(N)=O)ccc31)[C@H](c1ccc(O)cc1)N1[C@H](c3ccccc3)[C@H](c3ccccc3)OC(=O)[C@H]1[C@@H]2C(N)=O	0.847 (inactive)	-0.67	0.646 (inactive)	0.783 (inactive)	-0.158 (inactive)	0.386 (inactive)	0.285	0.37 (inactive)	0.163 (inactive)	0.361	1.66	-0.654	0.405	0.337	-0.933	2.07	-0.0574 (inactive)	-0.932	-0.139	0.934 (inactive)
COc1ccc([Si](C)(C)[C@@H]2[C@@H](CC(=O)N3Cc4ccccc4C[C@H]3CO)O[C@]3(C(=O)N(c4ccccc4)c4ccccc43)[C@H]2C)cc1	0.162 (inactive)	0.855	6.47 (inactive)	1.76 (inactive)	0.168 (inactive)	1.65 (inactive)	0.947	0.651 (inactive)	0.71 (inactive)	0.544	-0.77	0.703	-2.85	-2.37	-4.35	1.37	0.631 (inactive)	-1.06	-2.08	-1.39 (inactive)
CC(C)C[C@@H]1NC(=O)[C@H]2C[C@@H](C(=O)NCCCCCN)[C@@H](c3cccc(OCCO)c3)N2C1=O	1.25 (inactive)	-0.0172	3.07 (inactive)	-0.328 (inactive)	2.27 (inactive)	-2.15 (inactive)	2.13	1.33 (inactive)	0.993 (inactive)	2.1	0.779	0.57	1.3	0.64	-0.0687	1.07	0.97 (inactive)	-0.336	-0.16	0.11 (inactive)
CC(C)CCC[C@@H](C)[C@H]1CC[C@@]2(C)C3=C(CC[C@]12C)[C@@]1(C)CC[C@H](OC(=O)c2ccccc2)C(C)(C)C1CC3 (stereo not given in full)	2.94 (inactive)	0.0939	-0.44 (inactive)	-0.47 (inactive)	-0.414 (inactive)	-1.26 (inactive)	1.64	-0.898 (inactive)	0.288 (inactive)	0.465	0.667	0.635	0.771	0.34	0.201	1.73	1.1 (inactive)	-0.671	-2.12	0.774 (inactive)
CCOC(=O)C=Cc1cc(F)ccc1O	-1.38 (inactive)	0.0355	16.6 (active)	-0.347 (inactive)	0.782 (inactive)	-1.23 (inactive)	0.684	-4.77 (inactive)	-3.25 (inactive)	-4.14	-1.13	0.749	-0.714	-0.633	-1.39	-1.19	-0.966 (inactive)	0.287	-0.0774	0.0142 (inactive)
